GIRK2 act: activators of NPY4-receptor-primed GIRK2 channels, summary, cell-based, HEK293, thallium flux | 34,000 tested, under 10 active | G protein-activated inward rectifier potassium channel 2 (Homo sapiens), P48051 | activation (% efficacy), % for hits at 75 µM | HEK293 GIRK2/NPY4 cells, thallium flux fluorescence;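 active means primary screen hit, no activity in plain HEK293 cells, and in GIRK2-only cells above 5% efficacy rising with concentration; inactive means the rest, including fluorescent compounds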;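 further: efficacy is normalized control-subtracted fluorescence 15 s after thallium addition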
Target sequence (P48051 whole entry, looked up): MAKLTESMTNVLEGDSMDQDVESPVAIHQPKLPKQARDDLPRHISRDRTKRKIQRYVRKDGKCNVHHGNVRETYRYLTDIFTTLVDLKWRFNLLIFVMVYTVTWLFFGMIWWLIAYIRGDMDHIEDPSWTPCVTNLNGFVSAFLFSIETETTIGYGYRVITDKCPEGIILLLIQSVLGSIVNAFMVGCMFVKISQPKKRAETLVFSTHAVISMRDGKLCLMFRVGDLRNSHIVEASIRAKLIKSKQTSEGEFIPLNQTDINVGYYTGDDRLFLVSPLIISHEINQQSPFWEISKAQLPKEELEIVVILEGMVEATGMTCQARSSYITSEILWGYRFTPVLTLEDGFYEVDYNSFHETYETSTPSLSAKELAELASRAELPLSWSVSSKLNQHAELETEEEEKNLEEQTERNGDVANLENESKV
GluA2 TARP mod: modulators of GluA2-stargazin AMPA receptor complexes, primary screen, cell-based, membrane potential dye; Voltage-dependent calcium channel gamma-2 subunit (Mus musculus) + Glutamate receptor 2 …; HEK293 GluA2+stargazin, membrane potential dye (FDSS), glutamate EC50; hits were called plate by plate, in both directions; calls only at 30 µM; actives 3.5% (n = 40,000); AID 1259245, 2017;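 active means any of four per-well response measures lying three or more SD from its plate-wide compound average, in either direction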
Large screens that a line does not name were inactive. Only a selection was taken, and hits are over-represented in it overall.

Cc1cccc(CC(=O)Nc2ccc3c(c2)CC(=O)N3C)c1	none (no result: GIRK2 act)
CCOC(=O)CN1CC(c2nc(-c3ccsc3)no2)C1	none (no result: GluA2 TARP mod)
CC1=C(C(=O)Nc2ccc(F)cc2)C(c2ccc(N(C)C)cc2)C2=C(CC(C)(C)CC2=O)N1 (stereo unspecified)	none (no result: GIRK2 act)
Cc1cc(N2CCC(Cc3ccccc3)CC2)nc(-n2cc([N+](=O)[O-])cn2)n1	none
CCCN(CCC)S(=O)(=O)c1ccc(C(=O)Nc2nnc(-c3cc(C)n(C)n3)o2)cc1	none
COCCn1c(-c2ccc([N+](=O)[O-])cc2)nc2sc3ccccc3c(=O)c2c1=O	GluA2 TARP mod active
COc1ccc(-c2ccc(=O)n(CCNS(=O)(=O)c3ccc(OC)cc3OC)n2)cc1	none (no result: GIRK2 act)
O=C(CSc1ncc(-c2cccc(Cl)c2)o1)Nc1ccc(F)cc1F	none (no result: GluA2 TARP mod)
COc1ccc(N2CCN(C(CNS(=O)(=O)c3ccc(Cl)cc3)c3cccnc3)CC2)cc1 (stereo unspecified)	none (no result: GIRK2 act)
Cc1ccccc1NC(=O)Cn1c(Cc2ccccc2)nc2ccccc21	GluA2 TARP mod active
O=C(NCC(c1ccc(F)cc1)N1CCOCC1)c1ccccc1[N+](=O)[O-] (stereo unspecified)	none (no result: GIRK2 act)
COc1ccc(Cl)cc1S(=O)(=O)NCCOc1ccc(-c2ccccc2)nn1	none
Cc1n[nH]c(C)c1S(=O)(=O)N1CCC(Cn2c(C)nc3ccccc32)CC1	none
Cc1cc(C)c(NC(=O)Cn2c(=O)n(C3CC3)c(=O)c3nscc32)c(C)c1	none
CCn1nnc2c(N3CCN(CC(=O)Nc4ccc(C)cc4C)CC3)ncnc21	none
COC(=O)N1CCC(CNC(=O)C(=O)NCCc2ccccc2)CC1	none
CCOC(=O)C1=C(C)NC(=O)NC1c1ccc(OC)cc1 (stereo unspecified)	none (no result: GIRK2 act)
Cc1cc(CN2CCC(CNC(=O)C(=O)Nc3ccccc3C#N)CC2)c(C)o1	none
Cc1ccnc(C(=O)Nc2ccncc2)n1	GluA2 TARP mod active
COc1ccccc1/C=C1/SC(=S)N(c2ccc3c(c2)OCO3)C1=O	none (no result: GIRK2 act)
O=S(=O)(c1cccs1)N1CCN(Cc2nnnn2-c2ccc(Cl)cc2)CC1	none
COc1ccc(-n2nc3c(c2NC(=O)C(=O)N2CCCCC2)CS(=O)(=O)C3)cc1	none
COc1ccc(S(=O)(=O)N2CCC(c3nnc(C4CC4)o3)CC2)cc1	none
CCN(CC)CCSc1ccnc2c1c(=O)n(C)c(=O)n2C	GluA2 TARP mod active
CSc1ccccc1CN1CCC(CNC(=O)c2cccn(C)c2=O)CC1	none
C=C(C)Cn1c(N/N=C/c2cccc(OC)c2O)nc2c1c(=O)n(C)c(=O)n2C	none (no result: GIRK2 act)
Cc1cccc(-n2nc3c(c2NC(=O)C(=O)NCc2ccco2)CS(=O)(=O)C3)c1	none
COc1c(C)cc(S(=O)(=O)NCCc2ccsc2)cc1C	none
CCc1nc2sc(C(c3ccc(F)cc3)N3CC(C)OC(C)C3)c(O)n2n1 (stereo unspecified)	none
O=C(COc1ccc(Cl)cc1Cl)NCCCn1nc(-c2ccco2)ccc1=O	none
Cc1ccc(OCC(O)Cn2c(N3CCN(C)CC3)nc3c2c(=O)n(C)c(=O)n3C)cc1C (stereo unspecified)	GluA2 TARP mod active (no result: GIRK2 act)
CCCc1c(C(=O)NC2CCCCC2)nnn1-c1ccccc1	GluA2 TARP mod active
CN(C)S(=O)(=O)c1ccc(C(=O)N2CCN(c3cc(-n4ccnc4)ncn3)CC2)cc1	none
CCn1nccc1C(=O)Nc1sc2c(c1C(N)=O)CCN(C(C)=O)C2	none
Cn1c(=O)c2cc(C(=O)NCCc3ccc(S(N)(=O)=O)cc3)sc2n(C)c1=O	GluA2 TARP mod active
CCCCN1CC(c2nc3ccccc3n2Cc2cccc(Cl)c2)CC1=O (stereo unspecified)	GluA2 TARP mod active (no result: GIRK2 act)
O=C1CC(c2nc3ccccc3n2Cc2ccccc2F)CN1Cc1ccccc1 (stereo unspecified)	GluA2 TARP mod active (no result: GIRK2 act)
COc1cccc(C(=O)Nc2ccccc2-c2nc3ccccc3[nH]c2=O)c1	none (no result: GIRK2 act)
C=CCSc1ccnc2c1c(=O)n(C)c(=O)n2C	GluA2 TARP mod active (no result: GIRK2 act)
COc1ccc2c(=O)c(-c3ccccc3OC)coc2c1	GluA2 TARP mod active
O=C(NCCCn1cccc1)c1ccccc1C(F)(F)F	none
O=C(Cc1cc(-c2cc3ccccc3o2)on1)Nc1ccon1	none
CC(C)N1CCC(CNC(=O)c2c(F)cccc2Cl)CC1	none (no result: GluA2 TARP mod)
COc1cn(CC(=O)Nc2ccc(C(N)=O)cc2)c(CSc2nnnn2C)cc1=O	none
CCc1ccccc1NC(=O)Cn1c(=O)n(C2CC2)c(=O)c2nscc21	GluA2 TARP mod active
O=C(Cn1c(CO)cnc1SCc1c(F)cccc1Cl)NC1CCCC1	GluA2 TARP mod active
CC(C)c1nnc(C2CCN(C(=O)NCCCc3ccccc3)CC2)o1	none (no result: GIRK2 act)

Screening results from PubChem.
